pAkt inh = HTS Assay for Inhibitors of Akt Phophorylation: Primary Screen; Neuro2A IGF-stimulated pAkt S473 HTRF, 20 min; stronger effect = lower value; activity change, % for hits at 50 µM; hit rate 0.32% among 360,000; AID 651550, 2012; in the data active means activity change below about -80%; inconclusive means mostly about -51% to -80%
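Single-point screen (50 µM final compound) in Neuro2A cells stimulated 20 min with 6 nM IGF at 37 deg C. After lysis, Ser473-phosphorylated Akt read by HTRF (ex 330 nm, em 615/665 nm) as the 665/615 ratio.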
TCR act = Activators of T cell receptors: qHTS campaign. primary human leukocytes, anti-CD3, IL-2 HTRF, 48 h. Potency, µM (highest dose often 9.22 µM), hits mostly activators. 330,000 tested, under 10 active. AID 504894, 2011
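Activity was scored as IL-2 release from primary human leukocytes given only a TCR signal (a-CD3 beads) plus compound for 48 hr. Detection used a two-antibody HTRF format read at 665nm.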
PINK1 expr mod = A Quantitative High throughput Screen to Identify Chemical Modulators of PINK1 Expression; PINK1 immunofluorescence, high-content cytometry, 24 h; Potency, µM (highest dose often 76.6 µM), actives largely listed as activators; hit rate 0.2% among 410,000; active means well fitted activation curve with a large enough effect; inconclusive means small, poorly fitted or top-dose-only effect; cell line not stated here; further: nearly all actives have a fitted effect of over 65% in size
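A stable cell line was treated with compounds at 5 concentrations for 24 hours, with CCCP as control. PINK1 levels and mitochondrial localization were measured by immunofluorescence with mitochondrial, cell and nuclear markers after fixation, read by laser-scanning cytometry.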
BRCA1 expr act = qHTS Assay to Identify Small Molecule Activators of BRCA1 Expression; MCF7-BRCA1-FFLuc reporter, luminescence, 48 h; response scale: scaled: vehicle 0%, 10 µM genistein 100%; AID 624202, 2012; Potency, µM (series often up to 46.1 µM), actives largely listed as activators; hit rate 1.1% among 380,000; further: nearly all actives have a fitted effect of over 80% in size
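Using MCF7 cells harboring a BRCA1 firefly luciferase reporter, plated 2 h before compound pinning, the screen measured luminescence after 48 h incubation. Responses were normalized to DMSO and 10 microM genistein, then fitted for concentration-effect.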
Of the large screens only hits and unclear results are named; the others gave an inactive call; ! = repeats disagree. In the library only some 1.5% were active in any assay of this set; here they are far more common. Unless noted, the call rests on the fitted dose curve; in most records, active means well fitted curve in the direction sought with a large enough effect; inconclusive means small, poorly fitted or top-dose-only effect, or another doubt; inactive means no such curve, though single readings can be large; an effect the other way counts as inactive or inconclusive.

Cc1ccc(N(C)S(=O)(=O)c2ccc3[nH]c(=O)ccc3c2)cc1	none (no result: pAkt inh, TCR act, BRCA1 expr act)
CCN1C(=O)/C(=C/C=C2\C=CN(CC)c3ccccc32)SC1=S	PINK1 expr mod inconclusive, BRCA1 expr act 6.3µM
CC(NC(=O)c1cc(F)ccc1F)c1nnc2n1CCN(Cc1ccco1)CC2 (centres undefined)	none (no result: pAkt inh, TCR act, BRCA1 expr act)
COc1ccccc1C1CN(Cc2cccc(O)c2)Cc2ccccc2O1 (centres undefined)	none (no result: pAkt inh, TCR act, BRCA1 expr act)
CCCCCCCNc1cccc(C)c1	none
Cc1coc(C)c1C(=O)CC1(O)C(=O)N(Cc2ccccc2)c2ccccc21 (centres undefined)	pAkt inh -95%
CCC(C)(C(=O)NC1CCCCC1)N(Cc1ccco1)C(=O)c1ccccn1 (centres undefined)	pAkt inh -107%
Cc1ccccc1-c1cnc(C(O)c2ccc(F)cc2)[nH]1 (centres undefined)	BRCA1 expr act inconclusive (no result: TCR act)
CCOC(=O)Cc1nnc2c(Nc3ccc(Cl)cc3)nc3nonc3n12	PINK1 expr mod 44.7µM
COCCN1CCN(C(=O)c2cnn(-c3nccc(-c4ccco4)n3)c2C(C)C)CC1	none (no result: pAkt inh, TCR act, BRCA1 expr act)
Cc1ccc(/C=C/c2nnc(-c3cccs3)o2)cc1	BRCA1 expr act inconclusive (no result: PINK1 expr mod)
N/C(=N\OC(=O)CSc1ccccc1)c1ccc([N+](=O)[O-])cc1	BRCA1 expr act 11µM
C#CCNC(=O)/C=C/c1ccc(C)cc1	BRCA1 expr act 11µM
Cc1c(C(=O)N2CCCC2)sc2ncnc(NCCc3ccccn3)c12	none (no result: pAkt inh, TCR act, BRCA1 expr act)
C/C(NC(=O)c1cccc(F)c1)=C1/C(=O)C[C@@H]2[C@H]1C2(C)C	BRCA1 expr act inconclusive
O=[N+]([O-])c1ccc(O/N=[N+](\[O-])N2CCN(c3ncccn3)CC2)c([N+](=O)[O-])c1	none (no result: pAkt inh, TCR act)
COCCNC(=O)CN(c1ccc(OC)c(OC)c1)S(=O)(=O)c1ccc(C)cc1	pAkt inh -129%
O=[N+]([O-])c1ccc(/C=C/c2ccncc2)cc1	BRCA1 expr act 10µM
CC1CCCN(S(=O)(=O)c2cc3c(cc2Cl)NC(=O)CO3)C1 (centres undefined)	none (no result: pAkt inh, TCR act, BRCA1 expr act)
Cc1ccc(S(=O)(=O)NCC(Nc2cccc(Cl)c2)c2ccccc2)cc1 (centres undefined)	PINK1 expr mod inconclusive (no result: pAkt inh, TCR act)
Cc1ccc(C(=O)CC2(O)C(=O)N(Cc3ccccc3)c3ccccc32)o1 (centres undefined)	none (no result: pAkt inh)
CC(=NNc1ccc([N+](=O)[O-])cn1)c1ccccc1	BRCA1 expr act 10µM
CCOc1ccc2c(c1)c(N=Nc1cccc(C(=O)O)c1)c(O)n2C	BRCA1 expr act 10µM
COc1ccccc1-c1noc(-c2cc(OC)c(OC)c(OC)c2)n1	none
CCOC(=O)C[n+]1c(C)csc1C	none
O=C(c1cnn(-c2ccc(F)cc2)c1-n1cccc1)N1CCN(c2ccccc2)CC1	none (no result: pAkt inh, TCR act)
CCCNC(=O)c1cc(Cl)c(NC(=O)C2=CSCCO2)cc1OC	BRCA1 expr act 7.9µM
CN(C)c1ccc(/C=N\NC(=O)c2csnn2)cc1	none
Brc1ccc(-c2nc(-c3ccccc3)no2)o1	none
CC(C)Oc1ccc(F)cc1-c1cc(C(=O)NCc2cc(C(F)(F)F)cc(C(F)(F)F)c2)[nH]n1	PINK1 expr mod 35µM (no result: TCR act)
O=c1n(Cc2ccccc2Cl)nc2n1-c1ccccc1SC2	BRCA1 expr act 11µM
CC(=O)Nc1cc(NC(C)=O)c(N=Nc2ccccc2)cc1C	BRCA1 expr act 3.5µM
Cc1cccc(NCCNc2cccc(C)c2)c1	pAkt inh -104.1%
CC1(C)CCC(c2ccc(Cl)cc2)=C(CN2CCN(c3ccc(C(=O)NS(=O)(=O)c4ccc(N[C@H](CCN5CCOCC5)CSc5ccccc5)c(S(=O)(=O)C(F)(F)F)c4)cc3)CC2)C1	none (no result: pAkt inh, TCR act)
c1ccc2c(c1)CCN(c1ncnc3nc[nH]c13)C2	BRCA1 expr act 3.5µM!
Cc1ccc(CN2C[C@H](Sc3ccccn3)C[C@H]2C(=O)Nc2ccc3sc(C)nc3c2)cc1	none (no result: pAkt inh, TCR act, BRCA1 expr act)
O=C(NCCNC(=O)Nc1ccc(Cl)cc1)Nc1ccc(Cl)cc1	none
Cc1cccc(-n2ncc3c(NCCCN4CCCC4=O)ncnc32)c1	pAkt inh -106%
COC(=O)[C@@H]1C[C@@H](NC(=O)c2cccc3c(C)c(C)[nH]c23)CN1Cc1cccc2ccccc12	none (no result: pAkt inh, TCR act, BRCA1 expr act)
Cc1ccc(-c2ccnc(-n3ncc(C(=O)N4CCCCC4c4cccnc4)c3C3CC3)n2)o1 (centres undefined)	none (no result: pAkt inh, TCR act, BRCA1 expr act)
NC1=NC(=O)/C(=C/c2c(OS(=O)(=O)c3ccc(Cl)cc3)ccc3ccccc23)S1	PINK1 expr mod 13µM
Cn1c(SCC(=O)Nc2ccc3cn[nH]c3c2)nnc1-c1cnccn1	pAkt inh -97%
COc1ccc(-c2coc3cc(O[C@@H]4O[C@H](CO)[C@@H](O)[C@H](O)[C@H]4O)c(OC)cc3c2=O)cc1	BRCA1 expr act 11µM
O=c1cc(N2CCCCC2)c2ccccc2o1	none
